# Data: publication PMC11006913
# Where a chain is given by its changes, count along the chain named.
# How the values were obtained:
# Experiment in all cases: PBM; 200 nM protein, PBS
# Details in all cases: dsDNA, one strand shown
# NKX2-5 [1] = target: NKX2-5 (Homo sapiens, UniProt P52952 125-210, R139K)
# NKX2-4 [2] = target: T1, NKX2-4 (Homo sapiens, UniProt Q9H2Z4 175-261, P217L)
# T1 sequence: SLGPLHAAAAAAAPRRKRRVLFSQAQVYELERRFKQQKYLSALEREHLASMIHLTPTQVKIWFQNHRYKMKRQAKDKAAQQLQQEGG
# NKX2-4 [3] = target: T2, NKX2-4 (Homo sapiens, UniProt Q9H2Z4 175-261, T231S)
# T2 sequence: T1 sequence with L43P, T57S
# NKX2-4 [4] = target: T3, NKX2-4 (Homo sapiens, UniProt Q9H2Z4 175-261)
# T3 sequence: T1 sequence with L43P
# NKX2-6 [5] = target: T4, NKX2-6 (Homo sapiens, UniProt A6NCS4 118-204, R150C)
# T4 sequence: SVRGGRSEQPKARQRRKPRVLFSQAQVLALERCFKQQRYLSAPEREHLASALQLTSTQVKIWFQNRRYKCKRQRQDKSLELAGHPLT
# NKX2-6 [6] = target: T5, NKX2-6 (Homo sapiens, UniProt A6NCS4 118-204)
# T5 sequence: T4 sequence with C33R
# NKX2-4 [7] = target: T6, NKX2-4 (Homo sapiens, UniProt Q9H2Z4 175-261, R246Q)
# T6 sequence: T1 sequence with L43P, R72Q
# NKX2-6 [8] = target: T7, NKX2-6 (Homo sapiens, UniProt A6NCS4 118-204, F151L)
# T7 sequence: T4 sequence with C33R, F34L
# NKX3-2 [9] = target: NKX3-2 (Homo sapiens, UniProt P78367 192-278, P234S)
# NKX3-2 (Homo sapiens, UniProt P78367 192-278, P234S), sequence (P78367 192-278 P234S): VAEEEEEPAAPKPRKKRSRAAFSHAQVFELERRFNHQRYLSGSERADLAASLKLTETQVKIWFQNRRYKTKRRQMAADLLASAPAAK
# NKX2-5 [10] = target: NKX2-5 (Homo sapiens, UniProt P52952 125-210)
# NKX2-5 (Homo sapiens, UniProt P52952 125-210), sequence (P52952 125-210): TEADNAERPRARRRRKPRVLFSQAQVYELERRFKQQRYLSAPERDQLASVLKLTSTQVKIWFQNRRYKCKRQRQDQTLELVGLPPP
# HOXB4 [11] = target: HOXB4 (Homo sapiens, UniProt P17483 148-234)
# HOXB4 (Homo sapiens, UniProt P17483 148-234), sequence (P17483 148-234): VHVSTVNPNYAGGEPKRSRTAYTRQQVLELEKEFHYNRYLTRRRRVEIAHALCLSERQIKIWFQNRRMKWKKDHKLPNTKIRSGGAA
# SHOX = SHOX (Homo sapiens, UniProt O15266 103-189)
# SHOX, sequence (O15266 103-189): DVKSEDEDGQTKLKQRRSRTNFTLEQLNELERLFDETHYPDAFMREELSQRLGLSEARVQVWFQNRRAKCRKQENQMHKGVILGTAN
# VENTX [12] = target: T8, VENTX (Homo sapiens, UniProt O95231 78-163, R121Q)
# T8 sequence: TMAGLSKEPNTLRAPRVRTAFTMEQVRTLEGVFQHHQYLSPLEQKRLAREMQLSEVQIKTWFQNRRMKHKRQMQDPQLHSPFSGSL
# VENTX [13] = target: T9, VENTX (Homo sapiens, UniProt O95231 78-163)
# T9 sequence: T8 sequence with Q44R
# VENTX [14] = target: T10, VENTX (Homo sapiens, UniProt O95231 78-163, Y115F)
# T10 sequence: T8 sequence with Y38F, Q44R
# HOXB4 [15] = target: HOXB4 (Homo sapiens, UniProt P17483 148-234, V174I)
# HOXB4 (Homo sapiens, UniProt P17483 148-234, V174I), sequence (P17483 148-234 V174I): as the sequence (P17483 148-234) above, with V27I counted along it
# ALX1 [16] = target: ALX1 (Homo sapiens, UniProt Q15699 118-204, L144V)
# ALX1 (Homo sapiens, UniProt Q15699 118-204, L144V), sequence (Q15699 118-204 L144V): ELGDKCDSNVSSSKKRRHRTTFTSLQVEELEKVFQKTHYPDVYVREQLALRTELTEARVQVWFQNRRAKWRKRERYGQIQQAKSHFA
# ALX1 [17] = target: ALX1 (Homo sapiens, UniProt Q15699 118-204, L144R)
# ALX1 (Homo sapiens, UniProt Q15699 118-204, L144R), sequence (Q15699 118-204 L144R): as the sequence (Q15699 118-204 L144V) above, with V27R counted along it
# ALX1 [18] = target: ALX1 (Homo sapiens, UniProt Q15699 118-204)
# ALX1 (Homo sapiens, UniProt Q15699 118-204), sequence (Q15699 118-204): as the sequence (Q15699 118-204 L144V) above, with V27L counted along it
# NKX3-2 [19] = target: NKX3-2 (Homo sapiens, UniProt P78367 192-278)
# NKX3-2 (Homo sapiens, UniProt P78367 192-278), sequence (P78367 192-278): as the sequence (P78367 192-278 P234S) above, with S43P counted along it
# NKX2-5 (Homo sapiens, UniProt P52952 125-210, R139K), sequence (P52952 125-210 R139K): as the sequence (P52952 125-210) above, with R15K counted along it
sequence,measurement,setting,value
ATAAGTAC,binding signal,NKX2-5 [1],"12.9 upbm affinity estimate (log intensity, higher = more binding, comparable within an allelic series)"
same,binding signal,NKX2-4 [2],"12.6 upbm affinity estimate (log intensity, higher = more binding, comparable within an allelic series)"
same,binding signal,NKX2-4 [3],"13 upbm affinity estimate (log intensity, higher = more binding, comparable within an allelic series)"
same,binding signal,NKX2-4 [4],"12.5 upbm affinity estimate (log intensity, higher = more binding, comparable within an allelic series)"
same,binding signal,NKX2-6 [5],"12 upbm affinity estimate (log intensity, higher = more binding, comparable within an allelic series)"
same,binding signal,NKX2-6 [6],"13.6 upbm affinity estimate (log intensity, higher = more binding, comparable within an allelic series)"
same,binding signal,NKX2-4 [7],"13.1 upbm affinity estimate (log intensity, higher = more binding, comparable within an allelic series)"
same,binding signal,NKX2-6 [8],"10.9 upbm affinity estimate (log intensity, higher = more binding, comparable within an allelic series)"
same,binding signal,NKX3-2 [9],"12.5 upbm affinity estimate (log intensity, higher = more binding, comparable within an allelic series)"
same,binding signal,NKX2-5 [10],"12.7 upbm affinity estimate (log intensity, higher = more binding, comparable within an allelic series)"
CTAATTGC,binding signal,NKX2-5 [1],"10.9 upbm affinity estimate (log intensity, higher = more binding, comparable within an allelic series)"
same,binding signal,HOXB4 [11],"12.9 upbm affinity estimate (log intensity, higher = more binding, comparable within an allelic series)"
same,binding signal,SHOX,"11.8 upbm affinity estimate (log intensity, higher = more binding, comparable within an allelic series)"
same,binding signal,VENTX [12],"12.3 upbm affinity estimate (log intensity, higher = more binding, comparable within an allelic series)"
same,binding signal,VENTX [13],"12.7 upbm affinity estimate (log intensity, higher = more binding, comparable within an allelic series)"
same,binding signal,VENTX [14],"12 upbm affinity estimate (log intensity, higher = more binding, comparable within an allelic series)"
same,binding signal,HOXB4 [15],"13.7 upbm affinity estimate (log intensity, higher = more binding, comparable within an allelic series)"
same,binding signal,ALX1 [16],"11.5 upbm affinity estimate (log intensity, higher = more binding, comparable within an allelic series)"
same,binding signal,ALX1 [17],"11 upbm affinity estimate (log intensity, higher = more binding, comparable within an allelic series)"
same,binding signal,ALX1 [18],"12.2 upbm affinity estimate (log intensity, higher = more binding, comparable within an allelic series)"
same,binding signal,NKX2-5 [10],"11.1 upbm affinity estimate (log intensity, higher = more binding, comparable within an allelic series)"
ACGGCTGG,binding signal,NKX2-5 [1],"8.82 upbm affinity estimate (log intensity, higher = more binding, comparable within an allelic series)"
same,binding signal,HOXB4 [11],"7.57 upbm affinity estimate (log intensity, higher = more binding, comparable within an allelic series)"
same,binding signal,HOXB4 [15],"7.93 upbm affinity estimate (log intensity, higher = more binding, comparable within an allelic series)"
same,binding signal,NKX2-5 [10],"8.82 upbm affinity estimate (log intensity, higher = more binding, comparable within an allelic series)"
GTACTTAA,binding signal,NKX2-5 [1],"13.1 upbm affinity estimate (log intensity, higher = more binding, comparable within an allelic series)"
same,binding signal,NKX2-4 [2],"12.8 upbm affinity estimate (log intensity, higher = more binding, comparable within an allelic series)"
same,binding signal,NKX2-4 [3],"13.2 upbm affinity estimate (log intensity, higher = more binding, comparable within an allelic series)"
same,binding signal,NKX2-4 [4],"12.6 upbm affinity estimate (log intensity, higher = more binding, comparable within an allelic series)"
same,binding signal,NKX2-6 [5],"12 upbm affinity estimate (log intensity, higher = more binding, comparable within an allelic series)"
same,binding signal,NKX2-6 [6],"13.9 upbm affinity estimate (log intensity, higher = more binding, comparable within an allelic series)"
same,binding signal,NKX2-4 [7],"13.3 upbm affinity estimate (log intensity, higher = more binding, comparable within an allelic series)"
same,binding signal,NKX2-6 [8],"11.2 upbm affinity estimate (log intensity, higher = more binding, comparable within an allelic series)"
same,binding signal,NKX3-2 [9],"12.7 upbm affinity estimate (log intensity, higher = more binding, comparable within an allelic series)"
same,binding signal,NKX2-5 [10],"12.9 upbm affinity estimate (log intensity, higher = more binding, comparable within an allelic series)"
same,binding signal,NKX3-2 [19],"12.8 upbm affinity estimate (log intensity, higher = more binding, comparable within an allelic series)"
ACCAGCTG,binding signal,NKX2-5 [1],"8.74 upbm affinity estimate (log intensity, higher = more binding, comparable within an allelic series)"
same,binding signal,SHOX,"7.08 upbm affinity estimate (log intensity, higher = more binding, comparable within an allelic series)"
same,binding signal,VENTX [12],"7.92 upbm affinity estimate (log intensity, higher = more binding, comparable within an allelic series)"
same,binding signal,VENTX [13],"8.2 upbm affinity estimate (log intensity, higher = more binding, comparable within an allelic series)"
same,binding signal,VENTX [14],"8.14 upbm affinity estimate (log intensity, higher = more binding, comparable within an allelic series)"
same,binding signal,NKX2-5 [10],"9.02 upbm affinity estimate (log intensity, higher = more binding, comparable within an allelic series)"
CCACTTCA,binding signal,NKX2-5 [1],"12.9 upbm affinity estimate (log intensity, higher = more binding, comparable within an allelic series)"
same,binding signal,NKX2-4 [2],"12.9 upbm affinity estimate (log intensity, higher = more binding, comparable within an allelic series)"
same,binding signal,NKX2-4 [3],"13.2 upbm affinity estimate (log intensity, higher = more binding, comparable within an allelic series)"
same,binding signal,NKX2-4 [4],"12.7 upbm affinity estimate (log intensity, higher = more binding, comparable within an allelic series)"
same,binding signal,NKX2-6 [5],"12 upbm affinity estimate (log intensity, higher = more binding, comparable within an allelic series)"
same,binding signal,NKX2-6 [6],"13.7 upbm affinity estimate (log intensity, higher = more binding, comparable within an allelic series)"
same,binding signal,NKX2-4 [7],"13.4 upbm affinity estimate (log intensity, higher = more binding, comparable within an allelic series)"
same,binding signal,NKX2-6 [8],"11 upbm affinity estimate (log intensity, higher = more binding, comparable within an allelic series)"
same,binding signal,NKX3-2 [9],"12.8 upbm affinity estimate (log intensity, higher = more binding, comparable within an allelic series)"
same,binding signal,NKX2-5 [10],"12.9 upbm affinity estimate (log intensity, higher = more binding, comparable within an allelic series)"
same,binding signal,NKX3-2 [19],"12.8 upbm affinity estimate (log intensity, higher = more binding, comparable within an allelic series)"
TAAGTGGA,binding signal,NKX2-5 [1],"13.2 upbm affinity estimate (log intensity, higher = more binding, comparable within an allelic series)"
same,binding signal,NKX2-4 [2],"12.8 upbm affinity estimate (log intensity, higher = more binding, comparable within an allelic series)"
same,binding signal,NKX2-4 [3],"13.2 upbm affinity estimate (log intensity, higher = more binding, comparable within an allelic series)"
same,binding signal,NKX2-4 [4],"12.6 upbm affinity estimate (log intensity, higher = more binding, comparable within an allelic series)"
same,binding signal,NKX2-6 [5],"12.3 upbm affinity estimate (log intensity, higher = more binding, comparable within an allelic series)"
same,binding signal,NKX2-6 [6],"13.9 upbm affinity estimate (log intensity, higher = more binding, comparable within an allelic series)"
same,binding signal,NKX2-4 [7],"13.3 upbm affinity estimate (log intensity, higher = more binding, comparable within an allelic series)"
same,binding signal,NKX2-6 [8],"11.3 upbm affinity estimate (log intensity, higher = more binding, comparable within an allelic series)"
same,binding signal,NKX3-2 [9],"13.2 upbm affinity estimate (log intensity, higher = more binding, comparable within an allelic series)"
same,binding signal,NKX2-5 [10],"13.1 upbm affinity estimate (log intensity, higher = more binding, comparable within an allelic series)"
same,binding signal,NKX3-2 [19],"13.3 upbm affinity estimate (log intensity, higher = more binding, comparable within an allelic series)"
